Screening data (PubChem)
Only some compounds are listed: those with a hit (about 1.1% of all), similar ones and a draw of the others.
IDE cell inh: inhibitors of human insulin-degrading enzyme in cells; P14735; HEK cells, FAbetaB cleavage, fluorescence polarization; inhibition, % at 5.59 µM; hit rate 0.41% among 320,000; AID 434962;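 active = percent inhibition above the average of all tested compounds plus 3 SD, set per screening campaign, cut at about 16% in these data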;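 note: IDE supplied by intact live HEK cells; FP after avidin binding of uncleaved biotin substrate so inhibition keeps polarization high; 0% = DMSO wells and 100% = 60 µM reference IDE inhibitor Ii1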
LANA-H2A inh: blocks KSHV LANA binding to histone H2A/H2B; Q9QR71; cell-free LANA-H2A/H2B peptide, fluorescence polarization; inhibition, % (test concentration not listed); hit rate 0.6% among 320,000; in the data active = inhibition mostly above about 10%, no sharp cut-off; inactive = mostly below about 6.7%
IDE act: activators of human insulin-degrading enzyme in cells; P14735; HEK cells, FAbeta-B cleavage, fluorescence polarization; 0% vehicle, 100% cell-free pure enzyme wells; activation, % at 5.96 µM; hit rate 0.073% among 340,000;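 active = activation above the mean of all tested compounds plus 3 SD, set per screening campaign, cut at about 17% in these data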
HDAC3 inhib: inhibitors of human histone deacetylase 3 | O15379 | recombinant HDAC3, fluorogenic peptide/trypsin coupled, fluorescence | inhibition, % at 8.3 µM | hit rate 0.15% among 320,000 | AID 2718; in the data active = inhibition above about 26%, passing the limit was not always enough
Numbers without * were called inactive; . = no result shown; + = active, no number; ! = a repeat was not active.

SMILES	IDE cell inh	LANA-H2A inh	IDE act	HDAC3 inhib
CCCCC(=O)NC(=S)Nc1c(C)cc(Br)cc1C	-4.7	4.6	0.9	-2.4
C/C(=N/NC(=O)c1cc(-c2cccc([N+](=O)[O-])c2)n[nH]1)c1cccc(O)c1	3.6	14.8*	-3.7	3.1
CCc1ccc(-c2nnn(CC(=O)N(C3CCCC3)C3CCS(=O)(=O)C3)n2)cc1 (stereo not drawn)	-1.3	.	1.6	.
O=C(N/N=C/c1coc2ccccc2c1=O)c1cc(Br)c(O)c(Br)c1	.	2.3	-1.4	46.2*
CCOc1ccc(NC(=O)C23CC4CC(C2)CC(c2ccccc2)(C4)C3)cc1	-5.2	14.3*	1.0	-2.5
O=C(CSCc1ccco1)c1cccs1	1.4	5.2	3.8	91.5*
Cc1ccc(NC(=O)COC(=O)CCC(=O)c2cccs2)cc1C	-0.8	1.2	4.3	9.6
CCOC(=O)c1ccccc1NC(=O)COC(=O)CC1CCCCC1	0.6	-4.3	0.3	2.5
Cn1cc(CC(=O)NCCCN2CCOCC2)c2ccccc21	-0.6	-0.2	3.4	.
COc1ccc(C(=O)NCCS(=O)(=O)N2CCN(Cc3ccccc3)CC2)cc1	6.5	2.5	0.5	-1.8
CC1(C)C=Cc2c(ccc3c2OC[C@H](c2ccc(O)cc2O)C3)O1	-3.8	2.3	17.7*	20.8
COc1ccccc1-c1cc(C(=O)NCCN2CCOCC2)no1	1.7	15.5*	5.0	-3.7
COC(=O)c1ccccc1NC(=O)NCc1ccccc1	4.7	-10.1	3.7	-4.6
CCC(C)NC(=O)C1CCN(S(=O)(=O)c2ccc3[nH]c(=O)ccc3c2)CC1 (stereo not drawn)	5.5	-4.2	10.8	-1.8
COc1ccc2c(c1OC)C(=O)OC2C1c2c(cc3c(c2OC)OCO3)CCN1C (stereo not drawn)	2.9	5.3*!	7.2	-1.0
O=C(CSC1=NNC(c2ccccn2)S1)Nc1ccccc1 (stereo not drawn)	24.9*	1.9	-3.3	2.8
COC(=O)c1cc(S(=O)(=O)N(C)C2CCCCC2)c[nH]1	3.5	1.3	2.9	-1.3
Nc1c(/C=C2/C=CC(=O)C(O)=C2)c(=O)nc2sc(CC(=O)N3CCCCC3)nn12	14.7	8.2	-26.0	7.0
CC(=O)c1cccc(OCC(=O)N(C)CC(=O)Nc2ccc(F)cc2)c1	-5.6	17.3*	.	-0.9
C[C@@]12CC(=O)NC1N(C(=O)c1cccc(C(F)(F)F)c1)C(c1ccccc1OC(=O)c1cccc(C(F)(F)F)c1)C2 (stereo partly drawn)	-1.2	10.3	7.4	41.8*
COc1ccc(N=Cc2ccccc2O)cc1	.	.	3.3	.
CC(Oc1ccccc1)C(=O)NC1CCCCCCC1 (stereo not drawn)	4.4	0.2	0.6	-6.7
Cc1ccc(NC(=O)COC(=O)C2CC2)c(Br)c1	6.9	-1.3	0.6	-1.5
CCc1ccccc1NC(=O)CN1CCN(C(=O)CNC(=O)c2ccccc2F)CC1	-2.0	+	1.6	-4.9
Cc1c(CCO)c(=O)[nH]n1S(=O)(=O)c1ccc(F)cc1	12.1	14.0*	2.6	-5.1
SMILES	IDE cell inh	LANA-H2A inh	IDE act	HDAC3 inhib
Cc1cc(C)cc(OCC(=O)N(Cc2ccccc2)C2CCS(=O)(=O)C2)c1 (stereo not drawn)	0.7	5.1	5.8	-4.8
COc1cc(/C=N/NC(=O)c2ccccn2)ccc1OC(=O)c1cccs1	-1.7	2.9	5.8	-2.4
CCOC(=O)c1c(NC(=O)CSc2nnc(-c3ccccc3)n2CC)sc(C(C)=O)c1C	7.8	22.8*	4.7	1.0
COCCCNC(=O)CN(c1cc(OC)ccc1OC)S(=O)(=O)c1ccccc1	6.9	18.7*	1.5	1.0
CC(=O)NC(CC(=O)OC(C)C(=O)Nc1ncc(Cl)cc1Cl)c1ccccc1 (stereo not drawn)	-1.9	0.8	-5.9	2.2
Cc1c(C(=O)NCCNc2ncc(C(F)(F)F)cc2Cl)cccc1[N+](=O)[O-]	4.5	8.6	0.3	3.9
O=C1CC(C(=O)O)C(c2ccccc2)c2ccccc21 (stereo not drawn)	.	.	2.9	.
CCOC(=O)CSc1nc2c(c(=O)[nH]c(=O)n2C)n1CCc1ccccc1	-0.4	-2.9	-1.0	-70.1
O=C1CC(NS(=O)(=O)c2ccc(F)cc2)CN1c1ccc2c(c1)OCCO2 (stereo not drawn)	11.5	0.9	-1.6	0.9
COc1cccc(NC(=O)CN(C)C(=O)c2cc(-c3ccc(C)o3)nc3ccccc23)c1	0.3	60.3*	-5.3	-44.4
O=C(/C=C/c1ccc(F)cc1)N1CC[C@@]2(O)CCCC[C@H]2C1	14.2	4.7*	1.3	-3.5
COc1cc2c(cc1OC)C(c1cccc(C)c1)CC(=O)N2 (stereo not drawn)	-0.8	47.4*	-3.5	-3.5
Cc1ccc([C@H]2C(C(=O)O)=CC[C@@H](c3ccc(C)cc3)N2S(=O)(=O)c2ccc(C)cc2)cc1	2.2	+	0.0	6.8
CC(C)(C)c1ccc(C(=O)Nn2cnnc2)cc1	-2.2	-25.5	-0.2	4.0
C=CC[C@@H](CC(=O)NCCO)C(=O)N[C@@H](COC(=O)[C@@H](CC=C)Cc1ccc(F)cc1)Cc1c[nH]c2ccccc12	-0.1	-0.1	-6.6	25.9*
CCOc1ccc(N(Cc2cc3ccc(C)cc3[nH]c2=O)S(C)(=O)=O)cc1	-0.8	-0.7	-4.6	2.6
CC1=C(C(=O)OCCCBr)C(c2ccc3c(c2)OCO3)NC(=O)N1 (stereo not drawn)	5.7	4.3	-0.3	4.6
CCN(CC)C(=O)CSc1ccc(C(F)(F)F)cc1[N+](=O)[O-]	-3.9	-0.5	4.7	4.3
COc1ccccc1-c1c(C(F)(F)F)oc2cc(OC(=O)c3ccc([N+](=O)[O-])cc3)ccc2c1=O	17.1*	1.2	-12.9	-2.0
COc1ccc(/C=C2\SC(=S)N(CCC(=O)N3CCCCC3)C2=O)cc1	5.7	-0.3	-0.7	4.0
CCCCCCSc1ccc([C@@H]2[C@@H]3C(=O)N(C)C(=O)[C@@H]3[C@]3(C(=O)OC)CCCCN23)cc1OC	-0.7	3.9	5.4	36.1*
Cc1cc(C)n(CC(O)Cn2c3ccc(Br)cc3c3cc(Br)ccc32)c(=O)n1 (stereo not drawn)	-2.2	15.5*	2.2	-6.6
CC(C)[C@H](NC(=O)[C@H](CCCN=C(N)N)NC(=O)NC(Cc1ccccc1)C(=O)O)C(=O)NC(C=O)CCCN=C(N)N (stereo partly drawn)	-1.0	0.9	8.8	83.8*
CCOc1ccc(N(CC(=O)NC2CCCCC2)C(=O)CNC(=O)c2ccco2)cc1	6.8	26.1*	4.2	0.3
NC(=O)c1ccccc1NC(=O)C1CCCO1 (stereo not drawn)	6.1	-6.4	3.0	1.8
O=C(c1cccc(F)c1)n1nnc2ccccc21	1.3	-2.5	1.8	0.0
COc1ccc(CC(=O)Nc2ccc(F)c(F)c2F)cc1S(=O)(=O)N1CCOCC1	0.2	140.0*	2.4	-1.1
Cc1ccc(C(=O)n2nnc3ccccc32)cc1	1.9	1.1	.	96.7*
CC(Oc1ccccc1)C(=O)NC1CC(C)(C)NC(C)(C)C1 (stereo not drawn)	2.1	17.3*	2.9	-1.7
Cc1cc(C)c2nc(C(F)(F)F)nc(NCCCN3CCCC3=O)c2c1	9.6	19.3*	3.5	-5.9
